# Screen size: about 580,000 compounds; about 6,100 (1.1%) were called active. Inconclusive results (about 15%) are left out. This excerpt belongs to a sample that is enriched for actives. Unmarked numbers belong to inactive results. The call rests on the fitted dose curve; in most records, active means well fitted inhibition curve with a large enough effect; inconclusive means small, poorly fitted or top-dose-only effect, or another doubt; inactive means no such curve, though single readings can be large or run the other way.
# Molecular target: Polyunsaturated fatty acid lipoxygenase ALOX12 (Homo sapiens) (UniProt P18054)
# Test: Primary qHTS assay for inhibitors of human arachidonate 12S-lipoxygenase (ALOX12): Round 2
# Details: purified 12hLO, xylenol orange hydroperoxide absorbance; series mostly up to 108 µM; activity change, negative = inhibition: at the top concentration
# How it was run: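 Hydroperoxide product was detected by ferrous iron/xylenol orange as the 573 to 405 nm absorbance ratio. Arachidonic acid at 40 uM (final) was turned over for 30 min at room temperature by 150 nM human 12hLO, pH 7.0 Hepes buffer, after 15 min compound preincubation.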
# On the % scale 0 is the no-effect control and ±100 the full control effect; potency means the concentration at half of the fitted maximal effect.
# Chain of Polyunsaturated fatty acid lipoxygenase ALOX12 (Homo sapiens) (P18054 whole entry, looked up): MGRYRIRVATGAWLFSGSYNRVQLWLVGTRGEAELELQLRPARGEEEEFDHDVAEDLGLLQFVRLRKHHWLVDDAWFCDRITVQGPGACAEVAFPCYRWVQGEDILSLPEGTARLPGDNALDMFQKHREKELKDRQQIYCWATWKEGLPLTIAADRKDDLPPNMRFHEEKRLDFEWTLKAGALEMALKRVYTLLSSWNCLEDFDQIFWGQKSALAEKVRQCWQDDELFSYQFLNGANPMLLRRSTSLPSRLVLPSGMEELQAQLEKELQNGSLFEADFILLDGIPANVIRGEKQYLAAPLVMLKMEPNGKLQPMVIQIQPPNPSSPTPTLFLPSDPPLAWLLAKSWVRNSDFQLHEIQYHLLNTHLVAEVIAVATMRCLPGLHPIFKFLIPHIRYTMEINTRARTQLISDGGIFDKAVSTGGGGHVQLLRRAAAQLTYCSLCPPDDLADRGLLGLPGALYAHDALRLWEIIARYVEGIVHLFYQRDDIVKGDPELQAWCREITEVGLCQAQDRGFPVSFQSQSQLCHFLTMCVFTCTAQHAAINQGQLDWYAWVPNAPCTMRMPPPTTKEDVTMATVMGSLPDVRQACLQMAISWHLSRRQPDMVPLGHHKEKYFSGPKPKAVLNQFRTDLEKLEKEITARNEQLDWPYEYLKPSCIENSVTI
Compound,"activity change, negative = inhibition",Potency
O=C(Cc1ccc(Cl)cc1)NCc1nnc2ccc(-c3ccc(F)cc3)nn12,-6.29%,
CNC(NC(=O)c1ccc(C)cc1)C(Cl)(Cl)Cl (stereo not given),3.19%,
CSc1ccccc1N=Cc1ccc(Cl)c(Cl)c1,3.85%,
CCCNC(=O)N1CCC(N(C)C2CCOCC2)CC1,63.3%,
CCc1cccc(NC(=O)Nc2cn(CC(C)C)c(=O)c3ccccc23)c1,-24.1%,
CCOC(=O)COc1ccc2c(=O)c(-c3ccc(OC)c(OC)c3)c(C)oc2c1,7.48%,
CCOc1ccc(NC(=O)C(=O)c2c[nH]c3ccccc23)cc1,-5.79%,
COc1ccc2c(C)c(CC(=O)Nc3nnc(C)s3)c(=O)oc2c1OC,-5.78%,
COCc1ccc(CNC(=O)c2ccc(C#N)cc2)cc1,-5.14%,
CCCCS(=O)(=O)CCCCCO,25.2%,
COc1ccc(-n2nnc(C(=O)NCc3ccccc3)c2N)cc1OC,-20.9%,
CC(C)c1ccc(S(=O)(=O)N2CCN(C(=O)c3ccc(N4CCCC4)c([N+](=O)[O-])c3)CC2)cc1,1.24%,
CCOC(=O)N1CCN(C(=O)c2ccc(N3C(=O)CCS3(=O)=O)cc2)CC1,29.3%,
CC(=O)c1sc(N2C(=O)c3oc4ccccc4c(=O)c3C2c2ccc(C)cc2)nc1C (stereo not given),15.6%,
CC1(c2ccccc2)N(Cc2ccccc2F)C(=O)OC12CCN(Cc1c[nH]c3ccccc13)CC2 (stereo not given),,28.2 µM (active)
Cc1cccc(NC(=O)N2CCCCCC2)c1C,7.92%,
CCC(CC)C(=O)Nc1sc(Nc2ccc(C)cc2)nc1C(N)=O,56.5%,
CC1=C[C@@H](CNCC(C)C)[C@H](C(C)C)C[C@H]1Cc1nc2c(C)cccc2[nH]1,14.2% [at 176 µM],
CCc1nnc(NC(=O)C2CC(=O)N(c3ccc4c(c3)OCCO4)C2)s1 (stereo not given),6.52%,
CCn1ccnc1CN(C)Cc1cccc(OCC(O)CN(C)C2CCCCC2)c1 (stereo not given),82.8%,
Cc1cc(C(F)(F)F)nn1Cc1nc2c3c4c(sc3ncn2n1)CCC4,37.6%,
COC(=O)C1=C(C)N=C2SC=C(CC(=O)NCc3ccccc3F)N2C1c1ccccc1Cl (stereo not given),13.3%,
COc1ccc(C(=O)NC(=S)NNC(=O)CCc2ccccc2)cc1,,12.6 µM (active)
CCOC(=O)c1c(NC(C)=O)sc2c(OCC(=O)Nc3ccccc3C)c(C)ccc12,4.61%,
CC(C)c1ccc(/C=C(/C#N)c2nc3ccccc3[nH]2)cc1,-19.9%,

Compound,"activity change, negative = inhibition",Potency
COc1cccc(-c2cc(NC(C)=O)c3ncc(-c4cccc(C(C)=O)c4)n3c2)c1,-5.38%,
CCCCCCSc1ccc([C@@H]2[C@@H]3C(=O)N(CC)C(=O)[C@@H]3[C@]3(C(=O)OC)CCCCN23)cc1OC,,17.8 µM (active)
CCCCc1nc2sc(C(=O)OCC)c(N)c2c2c1COC(C)(C)C2,10.5%,
O=C(CSc1ccc([N+](=O)[O-])cn1)Nc1ccc(N2CCOCC2)c(Cl)c1,-6.2%,
COCCCNC(=O)c1ccc(-c2c(C)noc2C)c2ccoc12,8.36%,
CCC(CO)Oc1cc(NC(=O)c2ccc(Cl)cc2)c2ncn(C(C)C)c2c1 (stereo not given),,3.16 µM (active)
C=CCN(C)C(=O)[C@@H](C)C1CC[C@@]2(C)Cc3sc(NS(=O)(=O)c4ccc(Cl)cc4)nc3[C@@H](C)[C@@H]2[C@H]1O (stereo not given in full),,31.6 µM (active)
Cc1c(Cl)cccc1NC(=O)COC(=O)c1nn(C)c(=O)c2ccccc12,-5.86%,
CCOC(=O)C(NC(=O)c1ccccc1)(OC(C)C)C(F)(F)F (stereo not given),3.32%,
C/C(=N\NC(N)=S)c1cccnc1,-6.29%,
O=C1CC(c2ccccc2)C(c2ccccc2)=NN1 (stereo not given),2.96%,
COc1ccc(C2C3=C(CCCC3=O)N(CC(=O)O)C3=C2C(=O)CCC3)cc1,,10 µM (active)
O=C(Cn1nc2c(cc1=O)CCCCC2)Nc1nc(-c2ccncc2)cs1,44%,
O=C(NCCCN1CCCC1=O)c1csc(N2CCN(c3ccccc3F)CC2)n1,-8.23%,
CN(C)c1ccc(C(=O)NCc2nnc3cc(-c4nc(C5CC5)no4)ccn23)cc1,2.96%,
O=C(O)CCC(=O)C(CC(=O)O)CC(=O)O,-22.1%,
Cc1ccc(NC(=S)Nc2ncccc2C)c(C)c1,,8.91 µM (active)
Cc1ccc(S(=O)(=O)N2CCCC(C(=O)O)C2)cc1F (stereo not given),-9.4%,
O=C(COC(=O)CNC(=O)C1CCCCC1)NCc1ccccc1,0%,
CCOc1ccccc1NC(=O)c1cnc(N2CCCCC2)c2ccccc12,7.78%,
COc1ccc(NC(=O)C(c2ccncc2)n2c(=O)c(-c3cc4ccccc4[nH]3)nc3ccccc32)cc1 (stereo not given),-17%,
COc1ccc(OC2CN(Cc3cccn3C)C2)cc1,5.21% [at 12.5 µM],
CN(CC(=O)Nc1cc(Cl)ccc1F)Cc1ccccc1N1CCCCC1,10.9%,
O=C(NN=Cc1ccco1)C(=O)Nc1ccc(Cl)c([N+](=O)[O-])c1,20.7%,
Cc1ccc(NC(=O)C2=Cc3sc4c(c3CS2)CCCC4)c(C)c1,,20 µM (active)

Compound,"activity change, negative = inhibition",Potency
Cn1c(C(=O)NCCNC(=O)c2cccc(F)c2)cc2ccccc21,16.2%,
CCCN1C2=C(C(=O)CCC2)C(c2ccc(O)c(Br)c2)C2=C1CCCC2=O,0.376%,
CC1=C(C(=O)OC(C)C)C(c2ccncc2)c2c(nc(SCc3ccccc3)[nH]c2=O)N1 (stereo not given),3.3%,
CCC1(CC)Cc2ccccc2-c2nc(CCl)[nH]c(=O)c21,,7.08 µM (active)
O=C(CSc1nnc(-c2ccccc2)c2ccccc12)c1ccc2c(c1)OCCCO2,,44.7 µM (active)
CCCCCCCCCOc1ccc(C(=O)c2ccccc2)cc1,19.7%,
COc1ccc(C2=CC(c3ccccc3Cl)n3nc(-c4ccc(Cl)cc4)nc3N2)cc1 (stereo not given),,5.01 µM (active)
C/C(=N\NC(=O)c1cc2c(s1)CCC(C)C2)c1cccnc1 (stereo not given),,5.01 µM (active)
CC(C)c1nnc(CN2CCOc3c(O)cc(-c4cccc(Cl)c4)cc3C2)o1,4.28%,
COc1cccc(CNC(=O)Cn2c(=O)oc3cc(S(=O)(=O)N4CCCCC4)ccc32)c1,-2.03%,
CCNc1nc(C(F)(F)F)c(C(=O)OCC)s1,40.4%,
COc1ccc(Cl)cc1C(=O)OCCOc1ccccc1F,26.4%,
CN(C)c1ccc(C=O)s1,-2.25%,
COc1ccc(C2C(C#N)=C(N)N(c3ncn[nH]3)C3=C2C(=O)CCC3)cc1 (stereo not given),7.37%,
CCCOc1ccc(/C(O)=C2/C(=O)C(=O)N(CCN(C)C)C2c2ccc(OC)c(OC)c2)cc1 (stereo not given),0%,
Cc1noc(C)c1C(=O)N1CCCC2(Cc3ccccc3CN2C(=O)C2CCCC2)C1 (stereo not given),2.72% [at 12.5 µM],
O=C(c1cccc(F)c1)N1CCC(O)(c2cccnc2)CC1,0%,
O=C(c1ccc2c(c1)N(C(=O)c1ccccc1)CC2)N1CCN(c2ccc(Cl)cc2)CC1,38.8%,
CC(=O)C1=C(C)N(Cc2ccc(Cl)cc2)C(=S)NC1c1ccc(F)cc1 (stereo not given),,44.7 µM (active)
FC(F)(F)c1cccc(N/N=C/c2ccccc2)c1,,3.55 µM (active)
COc1ccc(CCC(=O)N2CCCCCCNC(=O)[C@@H]3CCCC[C@@H]32)cc1,14.2%,
CSc1ccccc1NC(=O)Cc1ccc(Br)cc1,-6.84%,
COc1cccc(CN(C(=O)c2oc3cc(Br)ccc3c2C)C2CCS(=O)(=O)C2)c1 (stereo not given),-12.2%,
Cc1ccc(C(C)NC(=O)CCc2nc(C(C)C)no2)o1 (stereo not given),8.08%,
Cc1ccc(C2C3=C(CC(C)(C)CC3=O)Nc3nc(SCCC(C)C)[nH]c(=O)c32)s1 (stereo not given),30.9%,

Compound,"activity change, negative = inhibition",Potency
COc1ccc2cc(CNC(=O)c3nccnc3N)ccc2c1,-2.78%,
CC(C)(C)NC(=O)C(CCc1ccccc1)n1c(=O)c(-c2ccccc2)nc2ccccc21 (stereo not given),-1.34%,
Cc1ccc(Cl)c(OC(C)C(=O)NN)c1 (stereo not given),10.7%,
O=C(NC(=S)NC1CCCCC1)c1ccc(Cl)cc1,,2.82 µM (active)
Cc1ccc(OCCC(=O)Nc2cc3c(cc2Cl)OCCO3)c(C)c1,7.57%,
O=S1(=O)CC(N2CCN(CCO)CC2)CN1Cc1cn(Cc2ccc(Cl)cc2)nn1 (stereo not given),,25.1 µM (active)
COc1cc(OC)cc(C(=O)OCC(=O)Nc2c(C)cccc2C(C)C)c1,11%,
Cc1ccccc1C(=O)Nc1ccc2c(c1)nc(CCn1ccccc1=O)n2C,10.9%,
O=C(NCC1(COc2ccc(C(F)(F)F)cn2)C[C@@H](O)[C@@H](O)C1)c1ccc(F)cc1 (stereo not given in full),131%,
O=C(COc1ncnc2c(Cl)cc(Cl)cc12)Nc1cc(F)ccc1F,-2.36%,
COc1cccc2cc(/C=C(/C#N)c3nc4ccccc4[nH]3)oc12,-44.6%,
O=[N+]([O-])c1ccccc1N/N=C1\CCc2ccccc21,0.0102%,
CC(Sc1nc2cc(S(=O)(=O)N3CCCCC3)ccc2o1)C(=O)N1CCc2ccccc21 (stereo not given),5.52%,
CCCCc1ccc(NC(=O)c2cc3c(s2)CCCC3)cc1,-29.7%,
O=C(NCCc1cccnc1)c1cccc(Cl)c1Cl,5.55%,
CSc1ccc(/C=N/Nc2c(Cl)cc(Cl)cc2Cl)cc1,,4.47 µM (active)
COc1ccc(CCNc2ncnc3c2nnn3Cc2ccccc2)cc1,2.33%,
Oc1cc2c(cc1O)CN(C(=S)NCCc1ccc(Cl)cc1)CCC2,,17.8 µM (active)
CCOc1ccc(NC(=O)Nc2ccc(CN3CCOCC3)cc2)cc1,-0.148%,
O=C(C(c1ccccc1)c1ccccc1)N(Cc1ccco1)C1CC1,-2.19%,
O=C(Nc1ccc2c(c1)OCCO2)C(=O)c1c[nH]c2cc(F)ccc12,-16.1%,
COc1ccccc1N1CCN(C(=O)C2CCN(S(=O)(=O)c3c(C)noc3/C=C/c3ccc(C)cc3)CC2)CC1,-5.47%,
CC/C(=N/N=C(/CC)c1ccccc1)c1ccccc1,-0.0612%,
C/C(=N\NC(N)=S)c1cc(C(C)(C)C)cc2c1CCC2(C)C,,31.6 µM (active)
CCc1ccc(-c2csc(NC(=O)c3nn(CC)c(=O)c4ccccc34)n2)cc1,16.7%,

# From PubChem BioAssay AID1671190 (National Center for Advancing Translational Sciences (NCATS), 2021)
